Broadly, the AC50 is the midpoint of the concentration-response curve, whichever way the signal moves.

Consider three compounds from PubChem BioAssay (EPA / NIEHS).

Assay [1] addresses human Peroxisome Proliferator-activated Receptor alpha (PPARa), PPARA (gene 5465) (UniProt Q07869). The assay is described as follows: ATG_PPARa_TRANS: Attagene TRANS-FACTORIAL HepG2 Assay for human Peroxisome Proliferator-activated Receptor alpha (PPARa) (AID 2283001). The method, boiled down: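 Exposure: 24 h, transiently transfected HepG2 cells. Endpoint: GAL4-UAS reporter mRNA, RT-PCR with capillary electrophoresis fluorescence. Baseline: DMSO; increases fitted.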

For assay [2], the target named is human Peroxisome Proliferator-activated Receptor delta (PPARd), PPARD (gene 5467) (UniProt Q03181). Put plainly: ATG_PPARd_TRANS: Attagene TRANS-FACTORIAL HepG2 Assay for human Peroxisome Proliferator-activated Receptor delta (PPARd) (AID 2283002). In a few lines: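 Measured quantity: GAL4-UAS reporter transcript induction in HepG2 after 24 h chemical dosing, with NR-Gal4 chimeras supplied by transient transfection. Detection by RT-PCR and capillary electrophoresis; upward fit against DMSO.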
Chain of human Peroxisome Proliferator-activated Receptor delta (PPARd), PPARD (gene 5467) (Q03181 whole entry, looked up, the tested form may be a part): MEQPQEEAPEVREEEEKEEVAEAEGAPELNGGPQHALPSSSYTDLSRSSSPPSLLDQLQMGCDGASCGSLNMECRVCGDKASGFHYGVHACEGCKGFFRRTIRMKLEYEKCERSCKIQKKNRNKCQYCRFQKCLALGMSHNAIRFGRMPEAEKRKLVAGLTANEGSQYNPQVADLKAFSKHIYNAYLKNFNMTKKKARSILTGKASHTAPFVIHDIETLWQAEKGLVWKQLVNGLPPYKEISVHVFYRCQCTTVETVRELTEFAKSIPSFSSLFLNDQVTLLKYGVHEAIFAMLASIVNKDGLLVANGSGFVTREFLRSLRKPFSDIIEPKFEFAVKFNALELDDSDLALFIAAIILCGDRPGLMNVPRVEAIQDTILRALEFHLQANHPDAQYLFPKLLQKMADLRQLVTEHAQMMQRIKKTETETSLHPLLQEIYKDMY

Read-out in assay [3]: Intercellular Adhesion Molecule 1 (ICAM1), ICAM1 (gene 3383)
Put plainly: BSK_3C_ICAM1: BioMAP Diversity Plus: 3C Assay for Intercellular Adhesion Molecule 1 (ICAM1) Biomarker Activity (AID 2283003; active = hit-call score of the fitted dose curve at least 0.9, where 1 is the maximum; inactive = score below 0.9). Conditions: primary human endothelial cells (HUVEC); actives raise or lower the signal. The method, boiled down:
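Using DMSO as baseline, bidirectional curve fitting was applied to ICAM-1 ELISA signals from HUVEC in the 3C system, measured 24 h after compound addition.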

Assay [4] addresses human Retinoic Acid Receptor beta (RARb), RARB (gene 5915) (UniProt P10826). Put plainly: ATG_RARb_TRANS: Attagene TRANS-FACTORIAL HepG2 Assay for human Retinoic Acid Receptor beta (AID 2283004). In a few lines:
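HepG2 cells transiently transfected with multiplexed GAL4-UAS reporter units expressing chimeric NR–Gal4 fusions; 24 h compound exposure. Reporter mRNA quantified by RT-PCR, 6-FAM labelling, HpaI digestion and capillary electrophoresis; gain-of-signal fitted against DMSO baseline.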

The target in assay [5] is Retinoic acid receptor alpha (Homo sapiens) (UniProt P10276). The assay is described as follows: ATG_RARa_TRANS: Attagene TRANS-FACTORIAL HepG2 Assay for human Retinoic Acid Receptor alpha (RARa) (AID 2283005). In a few lines: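 HepG2 cells transiently transfected with multiple reporter units expressing chimeric RARα-GAL4 fusion, with GAL4-UAS-driven reporters. After 24 h compound exposure, reporter mRNA induction quantified by RT-PCR and capillary electrophoresis with fluorescent labeling; gain-of-signal fitted relative to DMSO control.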
Chain of Retinoic acid receptor alpha (Homo sapiens) (P10276 whole entry, looked up, the tested form may be a part): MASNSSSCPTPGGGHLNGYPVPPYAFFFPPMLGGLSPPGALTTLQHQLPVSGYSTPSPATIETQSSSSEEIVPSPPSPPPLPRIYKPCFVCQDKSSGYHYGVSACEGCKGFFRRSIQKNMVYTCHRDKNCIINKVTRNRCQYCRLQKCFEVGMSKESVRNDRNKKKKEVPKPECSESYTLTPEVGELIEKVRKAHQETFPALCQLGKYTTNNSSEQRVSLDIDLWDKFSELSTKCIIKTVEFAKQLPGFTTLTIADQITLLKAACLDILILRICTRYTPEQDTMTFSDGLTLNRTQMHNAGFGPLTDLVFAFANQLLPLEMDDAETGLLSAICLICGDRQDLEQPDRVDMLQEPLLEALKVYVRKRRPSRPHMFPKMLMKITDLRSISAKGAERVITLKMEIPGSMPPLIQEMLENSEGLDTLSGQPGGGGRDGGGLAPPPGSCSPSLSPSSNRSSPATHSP

The nature of assay [6]: BSK_3C_Proliferation: Cell Proliferation Assessment in the BioMAP Diversity Plus: 3C Assay (AID 2283006; active = hit-call score of the fitted dose curve at least 0.9, where 1 is the maximum; inactive = score below 0.9;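 for AC50: potency may reflect either rise or fall in cell number versus DMSO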). Conditions: primary human endothelial cells (HUVEC). The method, boiled down:
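Measured here: sulforhodamine B (0.1%) staining of TCA-fixed sub-confluent umbilical vein endothelial cultures 48 h post-dosing, absorbance 560 nm. DMSO served as negative control and baseline; both signal gain and loss were modelled.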

For assay [7], the target named is Peroxisome proliferator-activated receptor gamma (Homo sapiens) (UniProt P37231). The assay is described as follows: ATG_PPARg_TRANS: Attagene TRANS-FACTORIAL HepG2 Assay for human Peroxisome Proliferator-activated Receptor-gamma (PPARg) (AID 2283007). The method, boiled down: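 A TRANS-format multiplexed reporter assay measures activity of an exogenous chimeric NR-Gal4 protein in HepG2 cells. After 24 h of chemical exposure, reporter transcripts are amplified, fluorescently labelled and sized by capillary electrophoresis, with gain of signal scored against DMSO.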
Chain of Peroxisome proliferator-activated receptor gamma (Homo sapiens) (P37231 whole entry, looked up, the tested form may be a part): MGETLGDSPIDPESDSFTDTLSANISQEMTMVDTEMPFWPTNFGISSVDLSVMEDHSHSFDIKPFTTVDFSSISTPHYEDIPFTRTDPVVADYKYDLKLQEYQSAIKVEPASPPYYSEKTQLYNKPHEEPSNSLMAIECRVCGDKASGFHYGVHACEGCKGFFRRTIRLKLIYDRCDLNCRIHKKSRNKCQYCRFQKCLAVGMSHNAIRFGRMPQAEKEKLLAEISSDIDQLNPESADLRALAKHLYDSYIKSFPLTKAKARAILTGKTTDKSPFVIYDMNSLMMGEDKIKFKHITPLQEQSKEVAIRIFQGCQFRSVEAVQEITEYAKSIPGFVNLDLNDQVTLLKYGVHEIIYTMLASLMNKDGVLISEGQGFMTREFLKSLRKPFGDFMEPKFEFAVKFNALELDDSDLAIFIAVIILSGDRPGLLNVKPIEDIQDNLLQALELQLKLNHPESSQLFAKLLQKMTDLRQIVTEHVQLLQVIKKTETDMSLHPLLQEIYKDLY

In assay [8] the target is Nuclear receptor subfamily 1 group I member 2 (Homo sapiens) (UniProt O75469). The assay is described as follows: ATG_PXR_TRANS: Attagene TRANS-FACTORIAL HepG2 Assay for human Pregnane X Receptor (PXR) (AID 2283008). The method, boiled down: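 Transient HepG2 transfectants carrying multiplexed reporter transcription units; PXR activity read through a Gal4 chimera. 24 h exposure. RT-PCR/CE fluorescence; upward curve fit referenced to DMSO.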
Chain of Nuclear receptor subfamily 1 group I member 2 (Homo sapiens) (O75469 whole entry, looked up, the tested form may be a part): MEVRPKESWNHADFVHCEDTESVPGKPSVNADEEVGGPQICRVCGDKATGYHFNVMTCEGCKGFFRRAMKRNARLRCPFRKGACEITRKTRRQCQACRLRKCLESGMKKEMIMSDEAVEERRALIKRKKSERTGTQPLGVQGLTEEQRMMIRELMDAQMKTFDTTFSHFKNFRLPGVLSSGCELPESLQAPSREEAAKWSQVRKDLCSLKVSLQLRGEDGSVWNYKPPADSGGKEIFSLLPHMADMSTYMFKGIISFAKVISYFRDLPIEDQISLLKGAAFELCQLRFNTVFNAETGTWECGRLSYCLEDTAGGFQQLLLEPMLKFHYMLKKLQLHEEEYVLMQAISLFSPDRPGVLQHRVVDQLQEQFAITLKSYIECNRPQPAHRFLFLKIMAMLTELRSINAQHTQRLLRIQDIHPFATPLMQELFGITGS

Assay [9] has as its target human Retinoic Acid Receptor gamma (RARg), RARG (gene 5916) (UniProt P13631). Put plainly: ATG_RARg_TRANS: Attagene TRANS-FACTORIAL HepG2 Assay for human Retinoic Acid Receptor gamma (RARg) (AID 2283009). In a few lines: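 Gain-of-signal relative to DMSO is reported from fluorescent capillary electrophoresis of RT-PCR reporter products. These came from HepG2 cells expressing transfected RARg-GAL4 chimeras with UAS reporters, harvested 24 h after dosing.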

For assay [10], the target named is human RAR-related Orphan Receptor gamma (RORg), RORC (gene 6097) (UniProt P51449). The assay is described as follows: ATG_RORg_TRANS: Attagene TRANS-FACTORIAL HepG2 Assay for human RAR-related Orphan Receptor gamma (RORg) (AID 2283011). The method, boiled down: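 Readout: reporter transcript induction (RT-PCR, fluorescent primer extension, capillary electrophoresis) after 24 h compound exposure of transiently transfected HepG2 cells carrying a RORg-Gal4 chimera and GAL4-UAS reporters; DMSO served as baseline, with increasing signal fitted.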
Chain of human RAR-related Orphan Receptor gamma (RORg), RORC (gene 6097) (P51449 whole entry, looked up, the tested form may be a part): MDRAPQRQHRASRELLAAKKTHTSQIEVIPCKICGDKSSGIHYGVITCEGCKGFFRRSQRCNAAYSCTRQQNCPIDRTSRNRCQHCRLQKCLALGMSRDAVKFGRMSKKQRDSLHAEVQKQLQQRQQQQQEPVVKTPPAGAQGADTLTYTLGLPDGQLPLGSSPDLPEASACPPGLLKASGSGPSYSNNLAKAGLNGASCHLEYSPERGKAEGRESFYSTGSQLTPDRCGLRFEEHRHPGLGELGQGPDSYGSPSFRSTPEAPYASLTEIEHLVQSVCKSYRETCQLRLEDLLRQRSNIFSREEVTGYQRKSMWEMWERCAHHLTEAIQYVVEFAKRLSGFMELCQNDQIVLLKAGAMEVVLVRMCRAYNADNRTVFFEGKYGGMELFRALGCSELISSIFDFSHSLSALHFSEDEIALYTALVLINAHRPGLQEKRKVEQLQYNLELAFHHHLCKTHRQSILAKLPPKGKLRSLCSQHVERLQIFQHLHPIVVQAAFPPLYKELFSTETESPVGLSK

Assay [11] has as its target Retinoic acid receptor RXR-alpha (Homo sapiens) (UniProt P19793). The assay is described as follows: ATG_RXRa_TRANS: Attagene TRANS-FACTORIAL HepG2 Assay for human Retinoid X Receptor alpha (RXRa) (AID 2283012). In a few lines: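 Chimeric NR-GAL4 trans-activation in HepG2, 24 h treatment; reporter transcripts quantified by fluorescence on capillary electrophoresis, analysed for upward change from DMSO.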

Assay [12] addresses human Retinoid X Receptor beta (RXRb), RXRB (gene 6257) (UniProt P28702). Put plainly: ATG_RXRb_TRANS: Attagene TRANS-FACTORIAL HepG2 Assay for human Retinoid X Receptor beta (RXRb) (AID 2283013). In a few lines: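 After a 24 h incubation with test chemical, transfected HepG2 cells carrying NR-Gal4 fusions and GAL4-UAS reporter transcription units yield RNA whose reporter cDNA is FAM-labelled, HpaI-cut and sized by capillary electrophoresis; increases over DMSO are scored.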

The target of assay [13] is human Thyroid Receptor alpha (THRa1), THRA (gene 7067) (UniProt P10827). Put plainly: ATG_THRa1_TRANS: Attagene TRANS-FACTORIAL HepG2 Assay for human Thyroid Receptor alpha (THRa1) (AID 2283014). In a few lines: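 HepG2 cells transiently transfected with multiplexed GAL4-UAS reporter units for exogenous chimeric THRa1-Gal4; reporter mRNA measured 24 h after dosing by RT-PCR, 6-FAM labelling, HpaI digestion and capillary electrophoresis. Gain-of-signal fitted versus DMSO baseline.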
Chain of human Thyroid Receptor alpha (THRa1), THRA (gene 7067) (P10827 whole entry, looked up, the tested form may be a part): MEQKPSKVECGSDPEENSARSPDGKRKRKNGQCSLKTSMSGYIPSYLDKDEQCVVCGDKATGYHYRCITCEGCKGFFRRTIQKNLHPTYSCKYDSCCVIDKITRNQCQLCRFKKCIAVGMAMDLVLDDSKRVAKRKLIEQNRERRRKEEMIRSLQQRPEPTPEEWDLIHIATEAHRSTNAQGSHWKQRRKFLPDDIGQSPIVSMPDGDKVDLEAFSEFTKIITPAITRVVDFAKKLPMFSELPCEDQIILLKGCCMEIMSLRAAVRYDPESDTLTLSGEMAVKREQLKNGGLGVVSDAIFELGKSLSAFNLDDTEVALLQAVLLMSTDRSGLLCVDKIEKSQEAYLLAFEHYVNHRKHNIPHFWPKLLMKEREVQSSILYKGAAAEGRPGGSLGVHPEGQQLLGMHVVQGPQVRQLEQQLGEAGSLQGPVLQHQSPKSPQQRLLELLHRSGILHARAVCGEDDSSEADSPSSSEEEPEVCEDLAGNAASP

Read-out in assay [14]: E-selectin (Homo sapiens) (UniProt P16581)
The assay is described as follows: BSK_3C_Eselectin: BioMAP Diversity Plus: 3C Assay for Eselectin Biomarker Activity (AID 2283015; active = hit-call score of the fitted dose curve at least 0.9, where 1 is the maximum; inactive = score below 0.9;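 for outcome: cell surface E-selectin protein quantified by ELISA 24 h after dosing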). Conditions: primary human endothelial cells (HUVEC); actives raise or lower the signal. The method, boiled down:
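Primary human umbilical vein endothelial cells (3C system) were dosed with chemical and cell-surface E-selectin measured by ELISA 24 h later. Bidirectional curve fitting used DMSO as negative control and baseline.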

Read-out in assay [15]: Interleukin-1 alpha (IL1a), IL1A (gene 3552)
The assay is described as follows: BSK_BE3C_IL1a: BioMAP Diversity Plus: BE3C Assay for Interleukin-1 alpha (IL1a) Biomarker Activity (AID 2283016; active = hit-call score of the fitted dose curve at least 0.9, where 1 is the maximum; inactive = score below 0.9). The conditions noted are these: primary human bronchial epithelial cells; actives raise or lower the signal. The method, boiled down: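 Measured in human lung primary bronchial epithelial cells: IL-1a by ELISA at 24 h after dosing, with bidirectional fitting against DMSO.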

Read-out in assay [16]: Monocyte Chemoattractant Protein-1 (MCP1), CCL2 (gene 6347)
The assay is described as follows: BSK_3C_MCP1: BioMAP Diversity Plus: 3C Assay for Monocyte Chemoattractant Protein-1 (MCP1) Biomarker Activity (AID 2283017; active = hit-call score of the fitted dose curve at least 0.9, where 1 is the maximum; inactive = score below 0.9). The conditions noted are these: primary human endothelial cells (HUVEC); actives raise or lower the signal. In a few lines:
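Primary human umbilical vein endothelial cells (3C system) were exposed to test chemical for 24 h, after which MCP-1 was quantified by ELISA. Activity was fitted bidirectionally against DMSO as negative control and baseline.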

Read-out in assay [17]: Monocyte Chemoattractant Protein-1 (MCP1), CCL2 (gene 6347)
Put plainly: BSK_4H_MCP1: BioMAP Diversity Plus: 4H Assay for Monocyte Chemoattractant Protein-1 (MCP1) Biomarker Activity (AID 2283018; active = hit-call score of the fitted dose curve at least 0.9, where 1 is the maximum; inactive = score below 0.9). The conditions noted are these: primary human endothelial cells (HUVEC); actives raise or lower the signal. In a few lines: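 Primary human umbilical vein endothelium is exposed to chemical for 24 h before MCP-1 is assayed by ELISA. Concentration-response fitted bidirectionally relative to DMSO.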

Read-out in assay [18]: Human Leukocyte Antigen - DR isotype (HLADR), HLA-DRA (gene 3122)
Put plainly: BSK_3C_HLADR: BioMAP Diversity Plus: 3C Assay for Human Leukocyte Antigen - DR isotype (HLADR) Biomarker Activity (AID 2283019; active = hit-call score of the fitted dose curve at least 0.9, where 1 is the maximum; inactive = score below 0.9). Conditions: primary human endothelial cells (HUVEC); actives raise or lower the signal. The method, boiled down: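 Primary human umbilical vein endothelial cells (3C system) were dosed with compound and cell-surface HLA-DR was quantified by ELISA at 24 h. Activity was fitted bidirectionally against DMSO as negative control and baseline.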

Read-out in assay [19]: Interleukin-8 (IL8), CXCL8 (gene 3576)
Put plainly: BSK_3C_IL8: BioMAP Diversity Plus: 3C Assay for Interleukin-8 (IL8) Biomarker Activity (AID 2283020; active = hit-call score of the fitted dose curve at least 0.9, where 1 is the maximum; inactive = score below 0.9). Conditions: primary human endothelial cells (HUVEC); actives raise or lower the signal. The method, boiled down: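 Using DMSO-treated wells as the baseline, bidirectional curve fitting was applied to ELISA-measured IL-8 from human umbilical vein endothelial cultures sampled 24 h after compound addition.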

Read-out in assay [20]: Monokine induced gamma interferon (MIG), CXCL9 (gene 4283)
Put plainly: BSK_3C_MIG: BioMAP Diversity Plus: 3C Assay for Monokine induced gamma interferon (MIG) Biomarker Activity (AID 2283021; active = hit-call score of the fitted dose curve at least 0.9, where 1 is the maximum; inactive = score below 0.9;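 for AC50: MIG protein level measured by immunoassay in the treated endothelial cultures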). Conditions: primary human endothelial cells (HUVEC); actives raise or lower the signal. The method, boiled down:
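ELISA-measured MIG in dosed HUVEC 3C cultures at 24 h, analysed by bidirectional fitting with DMSO defining baseline activity.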

Where “and” joins values, the source holds several entries; their conditions need not be identical. Equal entries are not always repeated. Results filed as inconclusive are left out. Some structures have more than one record in an assay (separate samples or runs), and their calls can disagree. Calls of active or inactive are those of the source. Rule for the calls, unless noted: active = hit-call score of the fitted dose curve at least 0.9, where 1 is the maximum; inconclusive = response in the unintended direction; inactive = score below 0.9.

Chain of human Retinoic Acid Receptor gamma (RARg), RARG (gene 5916) (P13631 whole entry, looked up, the tested form may be a part): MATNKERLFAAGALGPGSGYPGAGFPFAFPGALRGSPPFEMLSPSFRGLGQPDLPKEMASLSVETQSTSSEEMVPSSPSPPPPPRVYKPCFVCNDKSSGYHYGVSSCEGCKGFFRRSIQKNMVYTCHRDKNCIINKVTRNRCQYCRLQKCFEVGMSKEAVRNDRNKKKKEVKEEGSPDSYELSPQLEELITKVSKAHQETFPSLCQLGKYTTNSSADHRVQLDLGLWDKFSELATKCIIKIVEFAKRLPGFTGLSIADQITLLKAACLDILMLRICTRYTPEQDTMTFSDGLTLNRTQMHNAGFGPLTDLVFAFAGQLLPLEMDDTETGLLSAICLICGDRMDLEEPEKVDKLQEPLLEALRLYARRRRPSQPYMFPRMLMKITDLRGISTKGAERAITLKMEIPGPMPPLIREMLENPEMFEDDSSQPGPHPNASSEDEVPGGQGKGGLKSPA
Chain of E-selectin (Homo sapiens) (P16581 whole entry, looked up): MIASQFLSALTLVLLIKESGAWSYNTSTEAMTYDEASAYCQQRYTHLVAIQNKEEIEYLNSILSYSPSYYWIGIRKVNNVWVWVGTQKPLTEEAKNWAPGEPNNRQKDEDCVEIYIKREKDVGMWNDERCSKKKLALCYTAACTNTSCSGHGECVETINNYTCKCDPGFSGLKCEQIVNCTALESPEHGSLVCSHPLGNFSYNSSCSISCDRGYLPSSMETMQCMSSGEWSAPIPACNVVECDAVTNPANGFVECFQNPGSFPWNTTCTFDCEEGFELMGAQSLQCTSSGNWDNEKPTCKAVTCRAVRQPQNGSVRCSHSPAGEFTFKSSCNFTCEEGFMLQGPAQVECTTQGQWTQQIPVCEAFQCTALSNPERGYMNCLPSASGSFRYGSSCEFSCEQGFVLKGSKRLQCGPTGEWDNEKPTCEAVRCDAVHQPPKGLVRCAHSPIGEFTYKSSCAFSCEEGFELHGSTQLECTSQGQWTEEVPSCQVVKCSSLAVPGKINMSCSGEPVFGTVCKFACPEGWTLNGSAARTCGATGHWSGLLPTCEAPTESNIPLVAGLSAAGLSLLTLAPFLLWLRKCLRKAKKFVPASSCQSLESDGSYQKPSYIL
Chain of Retinoic acid receptor RXR-alpha (Homo sapiens) (P19793 whole entry, looked up, the tested form may be a part): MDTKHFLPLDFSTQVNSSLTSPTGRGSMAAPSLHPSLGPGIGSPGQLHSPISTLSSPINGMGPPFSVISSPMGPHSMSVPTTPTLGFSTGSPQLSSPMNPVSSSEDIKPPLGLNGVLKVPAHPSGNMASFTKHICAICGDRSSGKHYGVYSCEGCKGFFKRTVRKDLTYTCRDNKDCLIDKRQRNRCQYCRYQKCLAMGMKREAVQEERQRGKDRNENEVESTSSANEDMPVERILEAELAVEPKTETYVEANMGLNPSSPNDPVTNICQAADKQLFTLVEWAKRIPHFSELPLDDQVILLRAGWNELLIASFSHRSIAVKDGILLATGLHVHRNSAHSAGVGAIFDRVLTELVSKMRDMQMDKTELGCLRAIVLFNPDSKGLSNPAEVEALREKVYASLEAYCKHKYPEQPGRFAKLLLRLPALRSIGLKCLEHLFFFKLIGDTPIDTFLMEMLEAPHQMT
Chain of human Retinoic Acid Receptor beta (RARb), RARB (gene 5915) (P10826 whole entry, looked up, the tested form may be a part): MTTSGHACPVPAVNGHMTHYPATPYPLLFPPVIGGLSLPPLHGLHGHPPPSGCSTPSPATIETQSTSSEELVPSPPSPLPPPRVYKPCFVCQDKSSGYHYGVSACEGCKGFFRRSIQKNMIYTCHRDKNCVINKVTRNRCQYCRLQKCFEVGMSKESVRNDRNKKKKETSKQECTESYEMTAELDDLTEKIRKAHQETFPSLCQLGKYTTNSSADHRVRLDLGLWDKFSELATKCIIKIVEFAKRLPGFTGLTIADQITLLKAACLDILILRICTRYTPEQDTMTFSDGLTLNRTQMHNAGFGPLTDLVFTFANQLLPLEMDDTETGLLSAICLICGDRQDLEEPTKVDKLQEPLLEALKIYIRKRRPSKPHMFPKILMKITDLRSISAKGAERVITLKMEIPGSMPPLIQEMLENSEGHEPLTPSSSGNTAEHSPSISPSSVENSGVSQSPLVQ

In the case of `OCCC(F)(F)C(F)(F)C(F)(F)C(F)(F)C(F)(F)C(F)(F)F`, the outcome in assay [1], in assay [2], in assay [3], in assay [4], in assay [5] and in assay [6] was inactive. In addition, the compound was classed as inactive in assay [7], in assay [8], in [9], in assay [10], in [11] and in assay [12]. In addition, the result in assay [13], in assay [14], in assay [15], in [16], in assay [17] and in [18] was inactive. Also, the result in [19] and in assay [20] was inactive. Also, the concentration at half-maximal activity (AC50) in assay [3] was 54.7 µM (active) and 44.7 µM (active); in assay [6], 46.5 µM (active) and 56.6 µM (active); in [16] it was 49.8 µM (active); in assay [18] it was 46.1 µM (active) and 42.1 µM (active); in assay [19] it was 45.7 µM (active); in assay [20] it was 44.8 µM (active) and 45.3 µM (active).

Turning to `CC(=O)NC1(c2cccc(F)c2)CCN(CC[C@@]2(c3ccc(Cl)c(Cl)c3)CN(c3ccccc3)C(=O)CO2)CC1`, the outcome in assay [1], in assay [2], in [4], in assay [9], in assay [15] and in assay [17] was inactive. Also, in assay [20], the outcome was inactive. Also, the AC50 in [6] is 20.8 µM (active); in assay [7], 49.1 µM (active); in [11], 49.7 µM (active); in assay [13] it was 59.9 µM (active); in assay [14], 30.7 µM (active); in assay [16] it was 23.5 µM (active). The AC50 in [18] was 24.9 µM (active); in assay [19], 17.8 µM (active).

For `O=C(O)c1ccccc1C(c1ccc(O)cc1)c1ccc(O)cc1`, the result in assay [1], in assay [2], in assay [3], in [4], in assay [5] and in assay [6] was inactive. In addition, the result in assay [8], in [9], in [10], in assay [11], in assay [12] and in assay [13] was inactive. Moreover, the outcome in assay [14], in assay [15], in assay [16], in assay [17], in assay [18] and in [19] was inactive. Besides, the result in [20] was inactive.
